Test results: PubChem BioAssay (NCATS)
Results filed as inconclusive are left out. Active and inactive are the calls of the source. Unless noted, the call rests on the fitted dose curve; in most records, active means well fitted curve in the direction sought with a large enough effect; inconclusive means small, poorly fitted or top-dose-only effect, or another doubt; inactive means no such curve, though single readings can be large; an effect the other way counts as inactive or inconclusive.

Experiments:
[1] = molecular target: Rap guanine nucleotide exchange factor 3 (Homo sapiens) (UniProt O95398); experiment: Confirmatory qHTS for agonist of cAMP-regulated guanine nucleotide exchange factor 3 (EPAC1) (AID 1645881);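 further: EPAC1 catalysed release of BODIPY-GDP from Rap1B seen as fluorescence loss; 100% = effect of cAMP agonist control; nearly all actives have a fitted effect of over 75% in size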
Chain of Rap guanine nucleotide exchange factor 3 (Homo sapiens) (O95398 whole entry, looked up): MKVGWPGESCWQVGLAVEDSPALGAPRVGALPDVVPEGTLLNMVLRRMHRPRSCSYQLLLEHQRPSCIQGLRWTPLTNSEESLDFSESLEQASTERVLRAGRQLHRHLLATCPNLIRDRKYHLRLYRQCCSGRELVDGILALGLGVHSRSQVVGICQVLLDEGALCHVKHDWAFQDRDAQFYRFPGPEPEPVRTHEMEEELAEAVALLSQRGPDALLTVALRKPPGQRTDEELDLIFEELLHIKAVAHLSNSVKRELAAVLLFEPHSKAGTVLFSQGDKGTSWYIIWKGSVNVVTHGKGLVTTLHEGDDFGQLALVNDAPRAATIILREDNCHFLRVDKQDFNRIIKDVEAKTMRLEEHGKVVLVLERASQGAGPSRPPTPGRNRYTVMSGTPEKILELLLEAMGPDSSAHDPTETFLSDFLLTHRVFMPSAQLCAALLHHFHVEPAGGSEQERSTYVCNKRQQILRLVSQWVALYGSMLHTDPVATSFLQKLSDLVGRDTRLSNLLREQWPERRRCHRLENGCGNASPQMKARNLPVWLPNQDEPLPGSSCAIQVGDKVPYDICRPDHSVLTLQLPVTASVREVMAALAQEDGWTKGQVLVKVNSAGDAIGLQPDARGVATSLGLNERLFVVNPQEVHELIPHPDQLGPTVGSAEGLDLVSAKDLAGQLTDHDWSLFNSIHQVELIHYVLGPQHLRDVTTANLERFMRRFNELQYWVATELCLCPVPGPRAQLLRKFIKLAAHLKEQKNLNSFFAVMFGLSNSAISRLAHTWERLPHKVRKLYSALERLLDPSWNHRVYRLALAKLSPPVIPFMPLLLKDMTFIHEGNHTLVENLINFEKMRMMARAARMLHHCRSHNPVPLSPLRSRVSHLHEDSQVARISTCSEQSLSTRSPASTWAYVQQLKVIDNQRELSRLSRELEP

[2] = molecular target: Rap guanine nucleotide exchange factor 4 (Homo sapiens) (UniProt Q8WZA2); experiment: Confirmatory qHTS for agonist of cAMP-regulated guanine nucleotide exchange factor 4 (EPAC2) (AID 1645884);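 further: nucleotide exchange releases bodipy-GDP from Rap1 and this lowers its fluorescence; on the % scale 0 is the no-effect control and ±100 the full control effect; nearly all actives have a fitted effect of over 65% in size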
Chain of Rap guanine nucleotide exchange factor 4 (Homo sapiens) (Q8WZA2 whole entry, looked up): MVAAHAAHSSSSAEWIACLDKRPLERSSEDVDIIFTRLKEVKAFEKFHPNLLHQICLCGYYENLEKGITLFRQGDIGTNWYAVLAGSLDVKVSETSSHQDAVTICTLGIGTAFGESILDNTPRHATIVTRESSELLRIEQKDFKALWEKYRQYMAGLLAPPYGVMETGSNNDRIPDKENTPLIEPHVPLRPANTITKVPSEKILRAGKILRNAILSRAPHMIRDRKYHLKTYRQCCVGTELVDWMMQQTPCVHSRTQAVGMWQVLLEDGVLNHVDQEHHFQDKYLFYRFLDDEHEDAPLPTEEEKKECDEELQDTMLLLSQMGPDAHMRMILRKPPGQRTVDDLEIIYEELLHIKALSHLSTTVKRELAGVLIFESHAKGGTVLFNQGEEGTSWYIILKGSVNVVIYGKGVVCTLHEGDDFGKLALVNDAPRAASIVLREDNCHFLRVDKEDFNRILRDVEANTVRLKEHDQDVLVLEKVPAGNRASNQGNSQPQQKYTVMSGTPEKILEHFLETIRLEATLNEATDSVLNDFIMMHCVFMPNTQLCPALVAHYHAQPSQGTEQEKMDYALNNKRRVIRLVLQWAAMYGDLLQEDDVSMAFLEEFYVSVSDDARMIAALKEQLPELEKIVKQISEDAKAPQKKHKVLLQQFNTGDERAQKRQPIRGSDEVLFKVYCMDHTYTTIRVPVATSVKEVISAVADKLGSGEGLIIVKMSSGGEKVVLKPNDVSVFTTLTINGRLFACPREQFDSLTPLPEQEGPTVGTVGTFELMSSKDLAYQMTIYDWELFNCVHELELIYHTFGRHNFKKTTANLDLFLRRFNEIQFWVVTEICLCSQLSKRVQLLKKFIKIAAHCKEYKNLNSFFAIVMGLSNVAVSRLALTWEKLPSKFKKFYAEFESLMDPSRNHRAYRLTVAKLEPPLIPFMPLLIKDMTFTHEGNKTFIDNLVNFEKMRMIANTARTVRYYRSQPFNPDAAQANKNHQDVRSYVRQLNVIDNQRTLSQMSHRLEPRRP

[3] = molecular target: Rap guanine nucleotide exchange factor 4 (Homo sapiens) (UniProt Q8WZA2); experiment: Confirmatory qHTS for antagonist of cAMP-regulated guanine nucleotide exchange factor 4 (EPAC2) (AID 1645885); further: nearly all actives have a fitted effect of over 25% in size; further: potency means the concentration at half of the fitted maximal effect; on activity change, negative = inhibition: on the % scale 0 is the no-effect control and ±100 the full control effect
[4] = molecular target: Rap guanine nucleotide exchange factor 3 (Homo sapiens) (UniProt O95398); experiment: Counterscreen qHTS for antagonist of cAMP-regulated guanine nucleotide exchange factor 3 (EPAC1) (AID 1645888);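 further: fluorescence loss as bound BODIPY-GDP is released from Rap1B; % of control where 0% means no effect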
Summary of the method: (§1)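 Rap1B–BODIPY-GDP (250 nM) with 50 uM GDP; compounds pin-transferred to 9.74 nM–152 uM final (activator) or from 7.32 nM upwards (inhibitor). Fluorescence Ex/Em 480/540 nm read at 5 and 30 min, then after adding cAMP or buffer, at room temperature.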

[5] = molecular target: Rap guanine nucleotide exchange factor 3 (Homo sapiens) (UniProt O95398); experiment: Counterscreen qHTS for agonist of cAMP-regulated guanine nucleotide exchange factor 3 (EPAC1) (AID 1645889); further: % of control where 0% means no effect; nearly all actives have a fitted effect of over 40% in size
Summary of the method: as §1

[6] = AP1 Signaling Pathway (AID 357; active means well fitted curve in either direction with a large enough effect, not every such curve was filed as active;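 further: ME-180 reporter cells stimulated with EGF at its EC50 level; on the % scale 0 is the no-effect control and ±100 the full control effect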); conditions: ME-180 (cervical carcinoma) AP-1-bla reporter, EGF-induced, beta-lactamase ratio, 5 h; at 7.69 µM (top of the series) unless noted
Summary of the method: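 Cells are seeded overnight, exposed to compound titrations and an EC50 level of EGF for 5 hours at 37 °C, then loaded with CCF4 dye for 2.5 hours. Beta-lactamase activity under the AP-1 element is read as a blue/green ratio.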

[7] = NFAT Signaling Pathway (AID 444; active means well fitted curve in either direction with a large enough effect, not every such curve was filed as active;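 further: carbachol stimulus at about its EC50 of 1 µM final; on the % scale 0 is the no-effect control and ±100 the full control effect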); conditions: Jurkat NFAT-bla M1, carbachol, beta-lactamase ratio, 5 h; at 7.69 µM (top of the series) unless noted
Summary of the method: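 Jurkat cells with NFAT-driven β-lactamase reporter and co-expressed M1 receptor, stimulated with carbachol (final 1 uM, ~EC50), compound titration, 5 h at 37 °C. CCF4 loaded 1 h at RT; 460/530 nm ratio gave %activity and AC50.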

[8] = Stat Signaling Pathway (AID 446; active means well fitted curve in either direction with a large enough effect, not every such curve was filed as active;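 further: ME-180 cervical cancer cells given 40 pM IL-6 alongside compound; SIE-controlled beta-lactamase reporter measured as 460/530 nm FRET emission ratio; on the % scale 0 is the no-effect control and ±100 the full control effect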)
Summary of the method: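 Normalization used AC90 stimulation (300 pM IL-6) and AC90 inhibition (125 nM pan-JAK inhibitor at 40 pM IL-6). The underlying signal is SIE-driven beta-lactamase in ME-180 cells after 5 h IL-6 exposure with compound.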

[9] = molecular target: Glucocorticoid receptor (Homo sapiens) (UniProt P04150); experiment: GR-GFP Redistribution (AID 450;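 active means compounds whose dose series gives a full or clear partial fitted curve of increased nuclear translocation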; further: potency means the concentration at half of the fitted maximal effect); conditions: U2OS GR-GFP nuclear translocation, laser cytometry, 2 h
Chain of Glucocorticoid receptor (Homo sapiens) (P04150 whole entry, looked up): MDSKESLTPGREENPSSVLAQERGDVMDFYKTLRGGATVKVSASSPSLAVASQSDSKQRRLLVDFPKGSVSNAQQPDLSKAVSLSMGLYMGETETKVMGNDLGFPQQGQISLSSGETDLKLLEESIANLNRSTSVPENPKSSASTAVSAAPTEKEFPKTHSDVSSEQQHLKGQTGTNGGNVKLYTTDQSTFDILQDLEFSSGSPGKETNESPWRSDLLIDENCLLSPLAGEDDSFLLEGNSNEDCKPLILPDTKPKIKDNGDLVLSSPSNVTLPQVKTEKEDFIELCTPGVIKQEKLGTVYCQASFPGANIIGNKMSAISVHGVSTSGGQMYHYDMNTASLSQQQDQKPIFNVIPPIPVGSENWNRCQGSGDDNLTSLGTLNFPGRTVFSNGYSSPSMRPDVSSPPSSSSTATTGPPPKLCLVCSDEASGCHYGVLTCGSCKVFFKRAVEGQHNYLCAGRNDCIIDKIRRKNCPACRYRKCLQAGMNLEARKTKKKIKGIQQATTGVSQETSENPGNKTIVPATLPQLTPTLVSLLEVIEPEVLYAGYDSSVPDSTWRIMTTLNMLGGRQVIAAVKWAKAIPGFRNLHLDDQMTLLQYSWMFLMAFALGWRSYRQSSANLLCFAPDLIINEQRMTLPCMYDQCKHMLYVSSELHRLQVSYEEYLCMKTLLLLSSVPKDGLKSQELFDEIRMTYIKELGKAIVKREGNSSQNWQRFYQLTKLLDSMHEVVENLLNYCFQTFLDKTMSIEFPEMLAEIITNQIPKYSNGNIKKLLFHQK

CCCCC(CC)C(=O)Nc1ccc(Nc2ccccc2)cc1 (centres undefined)
inactive: Potency [1] | Potency [2] | Potency [3] | Potency [4] | Potency [5]

COc1cccc(OCc2nc3ccccc3n2Cc2ccccc2)c1
inactive: Potency [1] | Potency [2] | Potency [3] | Potency [4] | Potency [5]

CCc1ccc(N(C(=O)c2csnn2)C(C(=O)NCc2ccccc2)c2ccco2)cc1 (centres undefined)
active: Potency [3] 16.9 µM
inactive: Potency [1] | Potency [2] | Potency [4] | Potency [5]

Cc1oc2c(cc(NS(=O)(=O)c3ccc(F)cc3)c3ccccc32)c1C(=O)O
active: Potency [3] 75.7 µM
inactive: Potency [1] | Potency [2] | Potency [4] | Potency [5]

CCc1ccc(N=Nc2ccc(O)c3[nH]cnc23)cc1
inactive: Potency [1] | Potency [2] | Potency [3] | Potency [4] | Potency [5]

Cc1cc(-c2ccc(C(C)C)c(S(=O)(=O)N3CCC(C)CC3)c2)on1
inactive: Potency [1] | activation [2] 8.04% [at 17.1 µM, percent relative to cAMP agonist control] | Potency [3] | activity change, negative = inhibition [4] -17.5% [at 30.8 µM] | activation [5] 0.648% [at 30.8 µM]

COc1cc(CN(C)CC2CCCN(CCc3ccccc3F)C2)cc(Cl)c1OC (centres undefined)
inactive: Potency [1] | Potency [2] | Potency [3] | Potency [4] | Potency [5]

CCOC(=O)Cc1nn(Cc2ccc(Cl)cc2)c(=O)c2ccccc12
inactive: Potency [1] | Potency [2] | Potency [3] | Potency [4] | Potency [5]

CCCN(CCC)C(=O)Cn1c(=O)c2sccc2n2c(=S)sc(-c3ccccc3)c12
inactive: Potency [1] | activation [2] 2.59% [at 17.1 µM, percent relative to cAMP agonist control] | Potency [3] | activity change, negative = inhibition [4] -19.9% [at 30.8 µM] | activation [5] -0.211% [at 30.8 µM]

Cc1ccc(-c2nc3ccc(C)cn3c2Cc2ccccc2C(F)(F)F)cc1
inactive: Potency [1] | Potency [2] | Potency [3] | Potency [4] | Potency [5]

CCc1cc(-c2n[nH]c(C)c2-c2nc(C)cs2)c(O)cc1OC
inactive: Potency [1] | activation [2] 5.22% [at 17.1 µM, percent relative to cAMP agonist control] | Potency [3] | activity change, negative = inhibition [4] -17% [at 30.8 µM] | activation [5] 34.8% [at 30.8 µM]

Cc1ccc2nc3sc(C(=O)Nc4c(C)[nH]c(=O)[nH]c4=O)c(N)c3cc2c1
inactive: Potency [1] | activation [2] 4.59% [at 17.1 µM, percent relative to cAMP agonist control] | Potency [3] | activity change, negative = inhibition [4] 2.13% [at 30.8 µM] | activation [5] 5.21% [at 30.8 µM]

COc1cccc2sc(N(CCCN(C)C)C(=O)C(c3ccccc3)c3ccccc3)nc12
inactive: Potency [1] | activation [2] 7.29% [at 17.1 µM, percent relative to cAMP agonist control] | Potency [3] | activity change, negative = inhibition [4] -0.182% [at 30.8 µM] | activation [5] 23.9% [at 30.8 µM]

CCOC(=O)C1CCCN(c2nc3ccccc3nc2C(C#N)C(=O)OC(C)C)C1 (centres undefined)
inactive: activity change, negative = inhibition [6] -3.2% [at 17.2 µM] | activity change, negative = inhibition [7] -22.1% [at 17.2 µM] | outcome [8] | Potency [9] > 20.6 µM | Potency [1] | activation [2] 6.19% [at 17.1 µM, percent relative to cAMP agonist control] | Potency [3] | activity change, negative = inhibition [4] 0.815% [at 30.8 µM] | activation [5] 36.1% [at 30.8 µM]

C#Cc1ccc([C@@H]2C=C(C(=O)NCc3ccccc3)O[C@H](OCc3ccc(CO)cc3)C2)cc1
inactive: Potency [1] | Potency [2] | Potency [3] | Potency [4] | Potency [5]

C=CCc1ccccc1OCCSc1nc(-c2ccc(C(C)(C)C)cc2)nc2cc(=O)[nH]n12
inactive: Potency [1] | Potency [2] | Potency [3] | Potency [4] | Potency [5]

O=C1C=CC(c2ccccc2)(c2ccccc2)CC1
inactive: Potency [1] | activation [2] 8.73% [at 17.1 µM, percent relative to cAMP agonist control] | Potency [3] | activity change, negative = inhibition [4] -3.3% [at 30.8 µM] | activation [5] 29.7% [at 30.8 µM]

CC(C)c1ccc(C2=CC(c3cccc(Cl)c3)n3ncnc3N2)cc1 (centres undefined)
inactive: Potency [1] | Potency [2] | outcome [3] inactive [at 12.7 µM] | Potency [4] | Potency [5]

Cc1cc2nc(-c3ccco3)c(Cc3cccc(F)c3)n2c(C)c1Br
inactive: Potency [1] | activation [2] 6.3% [at 17.1 µM, percent relative to cAMP agonist control] | Potency [3] | activity change, negative = inhibition [4] -4.32% [at 30.8 µM] | activation [5] 10.5% [at 30.8 µM]
